About 30 (0.04%) of roughly 69,000 compounds showed an effect of 50% or more. This is one part of a sample in which strong results are shown more often than they occur.

The assay concerns the target T1, Histidine--tRNA ligase (Trypanosoma cruzi (strain CL Brener)) (UniProt Q4DA54).
T1 sequence (whole entry): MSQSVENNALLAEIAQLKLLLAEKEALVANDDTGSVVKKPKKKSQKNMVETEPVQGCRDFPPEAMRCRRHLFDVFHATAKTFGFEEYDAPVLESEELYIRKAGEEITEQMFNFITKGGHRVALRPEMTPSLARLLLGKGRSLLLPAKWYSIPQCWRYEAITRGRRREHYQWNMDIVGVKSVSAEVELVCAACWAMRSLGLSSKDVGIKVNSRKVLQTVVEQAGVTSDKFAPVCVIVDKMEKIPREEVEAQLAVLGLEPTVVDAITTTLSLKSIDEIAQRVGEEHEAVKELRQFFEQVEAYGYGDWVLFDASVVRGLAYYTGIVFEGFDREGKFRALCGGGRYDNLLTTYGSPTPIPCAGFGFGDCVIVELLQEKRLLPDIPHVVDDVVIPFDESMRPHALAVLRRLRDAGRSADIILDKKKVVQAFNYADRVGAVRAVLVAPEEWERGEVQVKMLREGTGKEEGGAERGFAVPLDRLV
The assay is described as follows: Trypanosoma cruzi histidyl tRNA synthetase (Tc-HisRS). The conditions noted are these: 30 µM. The format is functional. More on the design: scale not given: direction of the effect not stated beside the values.
For `CC(C)Oc1ccccc1C1CC(=O)Nc2nc(N3CCOCC3)sc21` (stereo not drawn), the Percent Effect was 1.24%.

On to `Cc1nc(CN2C(=O)CC[C@@H]3[C@H]2CCN3C(=O)c2ccno2)cs1`, for which the Percent Effect is 8.87%.

With `CN(C)C(=O)COC[C@]12COC[C@H]1CN(Cc1ccccc1)C2`, the Percent Effect came to 4.67%.

`CCC1=N[C@@]2(CC[C@@H]3CN(Cc4ccc(C)cc4)C[C@@H]32)C(=O)N1C`: the Percent Effect turned out to be 7.41%.

For `CCOC(=O)[C@@H]1CN2CCNC[C@@H]2[C@H]1c1ccccc1`, the Percent Effect amounted to 1.12%.

On to `Cc1csc(CN2CC[C@H]3C[C@H](c4nnc(C)[nH]4)O[C@@H]3C2)n1`, for which the Percent Effect amounted to -2.48%.

For `CC(=O)N1CCN(c2ccc3ccc(C(=O)NC4CCCC4)cn23)CC1`, the Percent Effect turned out to be 59.4%.

On to `CCN(CC)CCNC(=O)CCc1c(C)nn(-c2ccccc2Br)c1C`, for which the Percent Effect came out at 61.4%.

With `COc1ccc(CN2C[C@@H]3CC[C@H](C2)N(Cc2snnc2C)C3)cc1`, the Percent Effect is 11.4%.

`Cc1cc(CN2CC[C@H]3C(=O)N(c4ccccc4)CCO[C@H]3C2)no1`: the Percent Effect came to 7.1%.

For `COCCNC(=O)c1ccc2ccc(N3CCN(CC4CC4)CC3)n2c1`, the Percent Effect is 38.8%.

`CC(=O)N1CCO[C@@H]2CN(C(=O)c3ccc4ccccc4c3)CC[C@@H]2C1`: the Percent Effect is -5.75%.

Take `O=C(O)c1cncc(Cc2cccc(F)c2)c1`: the Percent Effect was determined as 5.64%.

For `Cc1ccc(S(=O)(=O)N2C[C@H]3C[C@H](NC(=O)c4ccnn4C)[C@H]3C2)cc1`, the Percent Effect was 5.95%.

Turning to `CC(C)C(=O)N1CC[C@@H]2CN(Cc3ccncc3)S(=O)(=O)[C@@H]2CC1`, the Percent Effect was found to be 1.07%.

With `Cc1ccc(C(=O)N2CC[C@@H]3[C@H]2CCC(=O)N3c2ccccc2)o1`, the Percent Effect worked out at 2.73%.

Take `CC(=O)N1C[C@@H]2CC[C@H](C1)N(S(=O)(=O)c1ccc(F)cc1Cl)C2`: the Percent Effect is 3%.

Take `COc1cccc(C2CC(=O)Nc3nc(N4CCOCC4)sc32)c1OC` (stereo not drawn): the Percent Effect came to 65.2%.

Regarding `O=C(c1ccsc1)N1C[C@@H]2CCN(c3cccnc3)C[C@@H]2C1`, the Percent Effect stood at -1.97%.

`CNc1cc(-c2cccc(CN)c2)c2cc[nH]c2n1`: the Percent Effect was 81.7%.

With `CCN(CC)CCNC(=O)CCc1c(C)nn(-c2ccc(Cl)cc2)c1C`, the Percent Effect is 2.27%.

Take `CCCN1CC[C@@H]2[C@@H](CO[C@H]2CNC(=O)c2nccn2C)C1`: the Percent Effect is 3.09%.

For `CC(C)(O)CCc1cccc(C(=O)NCc2cnn3cccnc23)c1`, the Percent Effect was found to be 1.82%.

As for `Cn1cc(NC(=O)NCc2ccoc2)ccc1=O`, the Percent Effect was 72.7%.

Turning to `O=C1O[C@@H]2CN(Cc3ccccc3F)C[C@@H]2N1CCCN1CCOCC1`, the Percent Effect was found to be 10.2%.

Take `Cc1ccc2nc(C(=O)N3CCCC[C@]4(C)NC(=O)CCC[C@H]34)cn2c1`: the Percent Effect is 2.24%.

Turning to `NCC1CCN(C2CCN(c3ccc(-c4ccco4)cc3)CC2)C1` (stereo not drawn), the Percent Effect was 50.6%.

As to `O=C(C1CCC1)N1CC[C@@H]2CN(Cc3cccnc3)S(=O)(=O)[C@@H]2CC1`, the Percent Effect is 11.6%.

For the molecule `CN1CCC(NC(=O)[C@H]2CC[C@@H]3[C@@H](CCN3c3ncccn3)O2)CC1`, the Percent Effect is 5.75%.

Regarding `O=C(c1ccsc1)N1C[C@H]2CN(Cc3cccc(F)c3)C(=O)[C@H]2C1`, the Percent Effect is 7.84%.

Regarding `COc1cccn(CC(=O)N2CCCC3(CCCO3)CC2)c1=O` (stereo not drawn), the Percent Effect came to 71.3%.

Consider `Cc1ccc(N2CCN(C(=O)CN3C[C@@H]4CC[C@H]3C4)CC2=O)cc1`, for which the Percent Effect worked out at 6.47%.

Consider `COCCNC(=O)[C@@]12CCO[C@@H]1CCN(Cc1scnc1C)C2`, for which the Percent Effect turned out to be 4.3%.

For `c1cc(CN2C[C@@H]3OCCN(CC4CCCO4)[C@@H]3C2)co1` (stereo partly drawn), the Percent Effect came to 2.94%.

As to `CN(C)CCNC(=O)c1ccc2ccc(N(C)CC3CC3)n2c1`, the Percent Effect worked out at -9.13%.

With `CNc1cc(-c2ccc(COCCN)cc2)c2cc[nH]c2n1`, the Percent Effect worked out at 4.88%.

With `CN(C)C(=O)[C@H]1C[C@H]2OCC[C@H]2N(Cc2ccc3ccccc3n2)C1`, the Percent Effect is 12.8%.

Turning to `c1cnc(N2CCC3(CC2)CN(CC2CC2)c2ccccc23)nc1`, the Percent Effect is 66.2%.

As to `CNC(=O)[C@H]1C[C@@H]2CN(C(=O)NC(C)C)C[C@H]1O2`, the Percent Effect worked out at 1.03%.

For the molecule `CCCOCC1CCN(C(=O)Cn2cccc(OC)c2=O)C1` (stereo not drawn), the Percent Effect was 10.3%.

In the case of `Cn1nccc1C(=O)N1CCN(C(=O)C2CC2)[C@@H]2CS(=O)(=O)C[C@@H]21`, the Percent Effect was 4.47%.

Regarding `Cn1cc(NC(=O)CCc2ccsc2)ccc1=O`, the Percent Effect came out at 18.2%.

`COCCN1C[C@@H]2CN(C(=O)[C@H]3CCCO3)C[C@@H]2C1=O`: the Percent Effect was 0%.

`Cc1noc(C)c1CN1C(=O)[C@H]2CC[C@@H]1CN(Cc1ccc(Cl)cc1)C2`: the Percent Effect was found to be 3.17%.

In the case of `CN(CC1CC1)c1ccc2ccc(C(=O)NC3CCCCC3)cn12`, the Percent Effect is 42.8%.

Take `CCCn1cc(NC(=O)c2ccc(S(C)(=O)=O)cc2)ccc1=O`: the Percent Effect came out at 56.7%.

Regarding `Cc1noc(C)c1CN1CCO[C@H]2CN(Cc3ccc(F)cc3)C[C@H]21`, the Percent Effect is 7.2%.

As to `Cc1ccc(N2CCCC3(COCCN(c4nccs4)C3)C2)nn1` (stereo not drawn), the Percent Effect was 12.4%.

As to `Cc1ccc(N2CC[C@H]3O[C@H](C(=O)N4CCCCO4)CC[C@H]32)nn1`, the Percent Effect is -1.11%.

For `O=S1(=O)CCN(Cc2cccnc2)[C@H]2CCN(c3ncccn3)CC[C@H]21`, the Percent Effect was 6.95%.

On to `O=C(c1ccco1)N1CC[C@H]2[C@H]1CC(=O)N2c1cccnc1`, for which the Percent Effect came to 0%.

Consider `Cn1cc(CN2CC[C@H]3C[C@H](c4nc(C5CC5)cs4)O[C@@H]3C2)cn1`, for which the Percent Effect is 1.67%.

As for `CNc1nc2c(s1)C(c1cccc(F)c1F)CC(=O)N2` (stereo not drawn), the Percent Effect is 3.26%.

Take `O=C(NCc1ccoc1)Nc1ccc(CN2CCOC2=O)cc1`: the Percent Effect was 3.25%.

`COc1ccc(N2Cc3nc(N4CCCC4)ncc3C2=O)cc1Cl`: the Percent Effect came to -3.73%.

In the case of `O=C(c1ccnnc1)N1CC[C@H]2C[C@H](c3ccncn3)O[C@@H]2C1`, the Percent Effect was 7.44%.

For the molecule `Cn1cc(NC(=O)N2CCC2c2ccccc2)ccc1=O` (stereo not drawn), the Percent Effect was found to be 22.6%.

Turning to `Cc1ccc(N2CC3(CCN(c4nccs4)C3)C2)nn1`, the Percent Effect came out at 4.96%.

In the case of `CCc1cc(N[C@H]2CC[C@@H](N)CC2)n2nc(C)c(C)c2n1`, the Percent Effect was found to be 1.34%.

In the case of `NCC1Cc2cccc(-c3nccc(N4CCC(O)CC4)n3)c2O1` (stereo not drawn), the Percent Effect was found to be 20.4%.

For `COc1cc(N2CC[C@H]3O[C@@H](C(=O)NC4CCCC4)CC[C@H]32)ncn1`, the Percent Effect stood at 0%.

Turning to `O=C1CC(c2ccccc2Br)c2sc(N3CCOCC3)nc2N1` (stereo not drawn), the Percent Effect amounted to 16.1%.

For the molecule `CC(C)CN1C(=O)CO[C@@H]2CN(C(=O)CC(F)(F)F)C[C@H]21`, the Percent Effect was 7.53%.

Values taken from ChEMBL document CHEMBL3988442, “University of Dundee, Small-Polar-MMV Screening Library” (2021).
